Experimental data from PubChem BioAssay (NCI).
About 83,000 compounds went through this panel and 20% of them were active in at least one assay; those are over-represented in the sample as a whole.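 Testing used 96-well plates and a 48-hour single-concentration exposure. Example: -40 means 40% of the starting cells died.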 Activity calls are given as the source filed them. The calls were made as follows: active = growth percent below 10; inactive = the rest.

Experiments:
Assay in all cases: NCI-60 one-dose screen, 48 h (100 = growth as untreated, 0 = no growth, -100 = all killed)
Conditions in all cases: 10 µM unless noted
SR leukemia = system: SR leukemia
RPMI-8226 leukemia = system: RPMI-8226 leukemia
OVCAR-8 ovarian = system: OVCAR-8 ovarian
OVCAR-5 ovarian = system: OVCAR-5 ovarian
OVCAR-4 ovarian = system: OVCAR-4 ovarian
SK-OV-3 ovarian = system: SK-OV-3 ovarian
IGROV1 ovarian = system: IGROV1 ovarian
OVCAR-3 ovarian = system: OVCAR-3 ovarian
HS 578T breast = system: HS 578T breast
NCI/ADR-RES ovarian = system: NCI/ADR-RES ovarian

Measured: growth

CCN(CC)CCCC(C)Nc1ccnc2c(OC)cccc12 (centres undefined)
inactive: SR leukemia 97.3% | RPMI-8226 leukemia 103% | OVCAR-8 ovarian 106% | OVCAR-5 ovarian 102% | OVCAR-4 ovarian 111% | SK-OV-3 ovarian 117% | IGROV1 ovarian 109% | OVCAR-3 ovarian 146% | HS 578T breast 127% | NCI/ADR-RES ovarian 110%

C[C@]12C[C@@H](c3ccoc3)OC(=O)[C@@H]1CC[C@]1(C)[C@@H]2CC[C@@H](O)[C@]1(C)O
inactive: SR leukemia 74.5% | RPMI-8226 leukemia 101% | OVCAR-8 ovarian 104% | OVCAR-5 ovarian 137% | OVCAR-4 ovarian 128% | SK-OV-3 ovarian 105% | IGROV1 ovarian 102% | OVCAR-3 ovarian 112%

CCOC(=O)c1nc(Nc2cc(C)[nH]n2)c2ccccc2n1
inactive: SR leukemia 81.1% | RPMI-8226 leukemia 114% | OVCAR-8 ovarian 111% | OVCAR-5 ovarian 103% | OVCAR-4 ovarian 82.5% | SK-OV-3 ovarian 75.8% | IGROV1 ovarian 76.2% | OVCAR-3 ovarian 97.7%

OC(c1cc(-c2ccccc2)nc2ccc(Cl)cc12)C1CCCCN1 (centres undefined)
inactive: RPMI-8226 leukemia 13.1% | OVCAR-8 ovarian 33.1% | OVCAR-5 ovarian 58.8% | OVCAR-4 ovarian 79% | SK-OV-3 ovarian 89.1% | IGROV1 ovarian 53.4% | OVCAR-3 ovarian 67.5% | HS 578T breast 61.6% | NCI/ADR-RES ovarian 68.5%
active: SR leukemia -25.8%

O=C1c2ccccc2-c2nccc3cc(Cl)nc1c23
inactive: OVCAR-8 ovarian 51.1% | OVCAR-5 ovarian 96.5% | SK-OV-3 ovarian 97.5%
active: SR leukemia -27.8% | RPMI-8226 leukemia 4.08% | OVCAR-4 ovarian -96.4% | IGROV1 ovarian 0.315% | OVCAR-3 ovarian -87.3% | HS 578T breast -7.62%

CC/C=C\C[C@H](F)C/C=C1/C(=O)C=C[C@@H]1C/C=C\CCCC(=O)OC
active: SR leukemia -25.8% | RPMI-8226 leukemia -10.4% | OVCAR-8 ovarian -15.4% | OVCAR-3 ovarian -13.2%
inactive: OVCAR-5 ovarian 68.2% | OVCAR-4 ovarian 24.2% | SK-OV-3 ovarian 50.3% | IGROV1 ovarian 10.6% | HS 578T breast 45.2%

COc1nc2c(cc1S(=O)(=O)c1ccccc1)CCc1c-2cnn1Cc1ccccc1
inactive: SR leukemia 26.2% | RPMI-8226 leukemia 32.8% | OVCAR-8 ovarian 54% | OVCAR-5 ovarian 93.6% | OVCAR-4 ovarian 35.2% | SK-OV-3 ovarian 58% | IGROV1 ovarian 80.5% | OVCAR-3 ovarian 64.5% | HS 578T breast 79.9%

O=C(O)c1c([N+](=O)[O-])cnc2ccccc12
inactive: SR leukemia 135% | RPMI-8226 leukemia 108% | OVCAR-8 ovarian 96.2% | OVCAR-5 ovarian 99.1% | OVCAR-4 ovarian 107% | SK-OV-3 ovarian 93% | IGROV1 ovarian 106% | OVCAR-3 ovarian 118% | HS 578T breast 113% | NCI/ADR-RES ovarian 96.7%

O=C(Nc1cccc2[nH]c(C(F)(F)F)nc12)c1ccc(Br)cc1F
active: RPMI-8226 leukemia 4.55%
inactive: SR leukemia 18.5% | OVCAR-8 ovarian 33.2% | OVCAR-5 ovarian 98.9% | OVCAR-4 ovarian 11.8% | SK-OV-3 ovarian 65.1% | IGROV1 ovarian 42.2% | OVCAR-3 ovarian 24.4% | HS 578T breast 70.4%

Oc1ccccc1N=Cc1c(O)ccc2ccccc12
inactive: SR leukemia 37.5% | RPMI-8226 leukemia 26.5% | OVCAR-8 ovarian 97.8% | OVCAR-5 ovarian 87.3% | OVCAR-4 ovarian 74.8% | SK-OV-3 ovarian 84.6% | IGROV1 ovarian 58.9% | OVCAR-3 ovarian 64.2% | HS 578T breast 64.9% | NCI/ADR-RES ovarian 56.8%

O=C(Nc1ccc(CN2CCOCC2)cc1)c1[nH]ncc1Nc1ncnc2sccc12
active: SR leukemia -4.39% | RPMI-8226 leukemia -3.98% | OVCAR-3 ovarian -15.7% | HS 578T breast -2.92%
inactive: OVCAR-8 ovarian 11.6% | OVCAR-5 ovarian 16.1% | OVCAR-4 ovarian 13.6% | SK-OV-3 ovarian 33% | IGROV1 ovarian 16.7%

CCN(CC)Cc1cc(Nc2c3ccccc3nc3cc(Cl)ccc23)ccc1O
active: SR leukemia -37.1% | RPMI-8226 leukemia -21.1% | OVCAR-8 ovarian -60.1% | OVCAR-5 ovarian -15.3% | OVCAR-4 ovarian -97.8% | SK-OV-3 ovarian -2.76% | IGROV1 ovarian 2.96% | OVCAR-3 ovarian -92.2% | HS 578T breast -30.9%

COCCCN=C(N)c1ccc(NC(=O)c2ccc(C(=O)Nc3ccc(C(N)=NCCCOC)cc3)cc2)cc1
inactive: SR leukemia 72.3% | RPMI-8226 leukemia 63.2% | OVCAR-8 ovarian 106% | OVCAR-5 ovarian 110% | OVCAR-4 ovarian 105% | SK-OV-3 ovarian 115% | IGROV1 ovarian 120% | OVCAR-3 ovarian 154% | HS 578T breast 151%

Brc1cccc(-c2nc(-c3ccc4c(c3)OCCO4)co2)c1
inactive: SR leukemia 37.7% [25 µM] | RPMI-8226 leukemia 58.1% [25 µM] | OVCAR-8 ovarian 71.8% [25 µM] | OVCAR-5 ovarian 81.4% [25 µM] | OVCAR-4 ovarian 81% [25 µM] | SK-OV-3 ovarian 69.7% [25 µM] | IGROV1 ovarian 62.1% [25 µM] | OVCAR-3 ovarian 32.7% [25 µM] | HS 578T breast 65.4% [25 µM] | NCI/ADR-RES ovarian 28.5% [25 µM]

O=C(CCCN1CCOCC1)Nc1ccc(Cn2nnc3c2C(=O)c2nnn(Cc4ccc(NC(=O)CCCN5CCOCC5)cc4)c2C3=O)cc1
active: OVCAR-4 ovarian -65.7% | IGROV1 ovarian 3.22% | OVCAR-3 ovarian -1.11%
inactive: SR leukemia 10.6% | RPMI-8226 leukemia 37.5% | OVCAR-8 ovarian 38.5% | OVCAR-5 ovarian 121% | SK-OV-3 ovarian 92.1% | HS 578T breast 101%

COc1cccc(NC(=O)c2sc3nc4c(cc3c2N)CN(Cc2ccccc2)CC4)c1
inactive: SR leukemia 28.8% | RPMI-8226 leukemia 72.7% | OVCAR-8 ovarian 47% | OVCAR-5 ovarian 85.3% | OVCAR-4 ovarian 20.5% | SK-OV-3 ovarian 36.9% | IGROV1 ovarian 44.2% | OVCAR-3 ovarian 36.4% | HS 578T breast 20.8%

CCN(CC)Cc1cc(Nc2c3ccc(Cl)cc3nc3c(C)cccc23)ccc1O
active: SR leukemia -18.9% | RPMI-8226 leukemia -14.6% | OVCAR-8 ovarian -42.6% | OVCAR-5 ovarian -37.7% | OVCAR-4 ovarian -96% | SK-OV-3 ovarian -10.3% | IGROV1 ovarian -49.3% | OVCAR-3 ovarian -71.6% | HS 578T breast -24.4% | NCI/ADR-RES ovarian -49.8%

N#Cc1c2c(nc3n[nH]c(N)c13)CCCC2
inactive: SR leukemia 93.6% | RPMI-8226 leukemia 100% | OVCAR-8 ovarian 111% | OVCAR-5 ovarian 93.8% | OVCAR-4 ovarian 101% | SK-OV-3 ovarian 116% | IGROV1 ovarian 109% | OVCAR-3 ovarian 100% | HS 578T breast 117%

CCN(CC)CC(O)CNc1c2ccc([N+](=O)[O-])cc2nc2cc(OC)c(OC)cc12 (centres undefined)
inactive: OVCAR-5 ovarian 10%
active: SR leukemia -7.08% | RPMI-8226 leukemia -13.8% | OVCAR-8 ovarian -2.1% | OVCAR-4 ovarian -39.3% | SK-OV-3 ovarian -42.5% | IGROV1 ovarian -39.9% | OVCAR-3 ovarian -37.7% | HS 578T breast -18.2%

CCCCCCCCCCCCCC(=O)C(C)N (centres undefined)
inactive: RPMI-8226 leukemia 31.9% | OVCAR-8 ovarian 89.9% | OVCAR-5 ovarian 68.7% | OVCAR-4 ovarian 14.3% | SK-OV-3 ovarian 72.5% | IGROV1 ovarian 53.2% | OVCAR-3 ovarian 73.6% | HS 578T breast 70.6% | NCI/ADR-RES ovarian 75.8%
active: SR leukemia -2.57%

C=C1CCC2C3(C)COC(c4ccccc4Br)OC3CCC2(C)C1C/C=C1/C(=O)OCC1OC(C)=O (centres undefined)
active: SR leukemia -40.9% | RPMI-8226 leukemia -47% | OVCAR-8 ovarian -36.2% | OVCAR-5 ovarian -38.3% | OVCAR-4 ovarian -62.2% | IGROV1 ovarian -9.12% | OVCAR-3 ovarian -88.8% | HS 578T breast -30.9%
inactive: SK-OV-3 ovarian 52.7%

CCCC(=O)Oc1ccc(/C(=C(/CC)Cc2ccccc2)c2ccc(OCCN3CCCC3)cc2)cc1
active: SR leukemia 1.36%
inactive: RPMI-8226 leukemia 33.3% | OVCAR-8 ovarian 96.4% | OVCAR-5 ovarian 84.2% | OVCAR-4 ovarian 68.4% | SK-OV-3 ovarian 97% | IGROV1 ovarian 74% | OVCAR-3 ovarian 74.1% | HS 578T breast 82.7%

Cc1ccc(NC(=O)c2sc3nc4c(cc3c2N)C(=O)CCC4)cc1C
active: SK-OV-3 ovarian 4.9% | OVCAR-3 ovarian -10.2%
inactive: SR leukemia 22.9% | RPMI-8226 leukemia 11.4% | OVCAR-8 ovarian 31.6% | OVCAR-5 ovarian 32.6% | OVCAR-4 ovarian 76% | IGROV1 ovarian 23.9% | HS 578T breast 28.1%

CS(=O)(=O)c1ccc(-c2cnc3ccc(-c4cccc(S(C)(=O)=O)c4)nn23)cc1
inactive: SR leukemia 21.1% | RPMI-8226 leukemia 18.8% | OVCAR-8 ovarian 53.1% | OVCAR-5 ovarian 44.2% | OVCAR-4 ovarian 72.8% | SK-OV-3 ovarian 43.4% | IGROV1 ovarian 14% | OVCAR-3 ovarian 33.3% | HS 578T breast 10% | NCI/ADR-RES ovarian 80.9%

Nc1c(C(=O)Nc2cccc3c2OCCO3)sc2nc3c(cc12)C(=O)CCC3
inactive: SR leukemia 36.3% | RPMI-8226 leukemia 33.7% | OVCAR-8 ovarian 51.8% | OVCAR-5 ovarian 36.1% | OVCAR-4 ovarian 71% | SK-OV-3 ovarian 70.5% | IGROV1 ovarian 48% | OVCAR-3 ovarian 16.2% | HS 578T breast 29.5% | NCI/ADR-RES ovarian 14.1%

O=C1Nc2ccccc2C12CC(c1ccc(Cl)cc1)=NN2 (centres undefined)
inactive: SR leukemia 86.2% | RPMI-8226 leukemia 77.8% | OVCAR-8 ovarian 95.2% | OVCAR-5 ovarian 95.8% | OVCAR-4 ovarian 98.6% | SK-OV-3 ovarian 107% | IGROV1 ovarian 101% | OVCAR-3 ovarian 116% | HS 578T breast 107%

O=C(CN1CCN(c2cc3c(cc2F)c(=O)c(C(=O)O)cn3C2CC2)CC1)Nc1nc(-c2ccccc2)cs1
inactive: SR leukemia 90.5% | RPMI-8226 leukemia 66.3% | OVCAR-8 ovarian 52.1% | OVCAR-5 ovarian 97.7% | OVCAR-4 ovarian 97.5% | SK-OV-3 ovarian 93.9% | IGROV1 ovarian 84.7% | OVCAR-3 ovarian 90.3% | HS 578T breast 60.5%

COc1cc(OC)c(/C=C/S(=O)(=O)Cc2cnc(OC)c(N)c2)c(OC)c1
active: SR leukemia -6.9% | OVCAR-3 ovarian -13.5%
inactive: RPMI-8226 leukemia 29.1% | OVCAR-8 ovarian 18.9% | OVCAR-5 ovarian 55.2% | OVCAR-4 ovarian 50.3% | SK-OV-3 ovarian 11.9% | IGROV1 ovarian 29.4% | HS 578T breast 47.5%

CCCCCC(=O)N(CCCC)CCCC
inactive: SR leukemia 95.5% | RPMI-8226 leukemia 93.8% | OVCAR-8 ovarian 102% | OVCAR-5 ovarian 103% | OVCAR-4 ovarian 84.6% | SK-OV-3 ovarian 93.7% | IGROV1 ovarian 113% | OVCAR-3 ovarian 120% | HS 578T breast 109% | NCI/ADR-RES ovarian 111%
